# Data as given in PubChem BioAssay AID2713 (National Center for Advancing Translational Sciences (NCATS), 2010).
# “And” between values parts separate entries of the source, which are not always exact repeats. Equal values may be shown once. Records with an inconclusive call do not appear. The source made the active and inactive calls.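 How the source made its calls: active means compounds raising survival of Huntington mutant striatal cells while barely changing normal control cells; inconclusive means compounds that make cell death worse; inactive means the rest.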
# Experiment: qHTS Multiplex Assay to Identify Dual Action Probes in a Cell Model of Huntington: Cytotoxicity in HTT Striatal Cells
# Conditions: STHdhQ111/111 striatal cells, serum-free, ATP luminescence, 24 h
# Source text: NIH Chemical Genomics Center [NCGC] NIH Molecular Libraries Probe Production centers Network [MLPCN] MLPCN Grant: MH084839-01A1 Assay Submitter (PI): Wei Zheng NCGC Assay Overview: Huntington's disease is a neurodegenerative disorder caused by a trinucleotide repeat expansion in Exon 1 of the Huntingtin gene. The CAG trinucleotide encodes glutamine and polyglutamine expansions cause cell death in selective areas of the brain. Huntington polyglutamine repeats have the tendency to form aggregates which are observable in later stages of the disease. The exact nature of the aggregates, whether toxic, protective, or insignificant, is unclear. A stable PC12 cell line containing a gene fusion of Exon 1 of the Huntingtin gene linked to GFP under the control of the inducible ecdysone promoter were used as the cell-based model of Huntington Disease for high throughput screening. Exon 1 of the Huntingtin gene contained an expansion of 103 polyglutamines (Q103) which, when expressed, caused cell death and distinct, bright GFP aggregates. The amount of cell death and the size and intensity of GFP aggregates increased over time and induction level. The cell death were quantified with a measurement of ATP content in the cells. A maximal 40-50% of cell death was observed when the Huntington gene was induced in this cell line. We optimized this assay in a homogeneous 1536 well format. A quantitative high throughput screen (qHTS) was conducted on the PC12 cells which were induced to express the toxic fusion construct. Small molecules which prevented cell death were identified by using a luminescent ATP quantification method (Perkin Elmer's ATPlite). This assay examines influence on cytotoxicity induced by serum deprivation in normal and Huntington striatal cells.
# Freshlay passaged STHdhQ7/7 cells and mutant STHdhQ111/111 Huntington striatal cells were plated at a density of 20,000 cells/well in complete media and allowed to recover overnight at 33C. The next day, media was replaced with serum containing media or serum free media containing the compound. After 24 hours of incubation at 33 C, cells were assayed for ATP content using the Cell Titer-GLO ATP assay from Promega (cat # G7571). ATP/Toxicity Assay in Serum Free Media (SFM) (96 well plate format) 1. Plate 20,000 cells/well and incubate the cells in complete (w/serum) media overnight 2. Remove media, wash twice with PBS and add the SFM w/ or w/o the compound 3. Incubate at 33C; cells can be incubated at 39C for a more dramatic effect 4. ATP measurements after […] treatment, per kit protocol
smiles,measurement,setting,value
Cn1nnnc1Sc1ncnc2scc(-c3ccccc3)c12,viability change,"measured here: Q7/7 cells, at 30 µM",33% and 26%
same,viability change,"measured here: Q7/7 cells, at 60 µM",21% and 15%
same,viability change,"measured here: Q111/111 cells, at 60 µM",191% and 196%
same,viability change,at 30 µM,231% (active) and 240% (active)
same,viability change,"measured here: Q7/7 cells, FBS, at 30 µM",9% and 8%
same,viability change,"measured here: Q7/7 cells, FBS, at 60 µM",7% and 5%
same,viability change,"measured here: Q111/111 cells, FBS, at 30 µM",18% and 16%
same,viability change,"measured here: Q111/111 cells, FBS, at 60 µM",9% and 8%
